The values below come from PubChem BioAssay.

The nature of experiment [1]: small molecules captured by biotinylated probe aFSTL3 – biochemical, small-molecule microarray, fluorescence 635/667, stem cell growth factor project, primary screen (AID 1064).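 Also: measures binding of the biotinylated anti-FSTL3 antibody to printed compounds.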 The conditions noted are these: higher = more signal.
A short description of experiment [2]: binders from COS7 lysate, DM2A8 probe, primary screen, torsin A project, cell lysate, small-molecule microarray, fluorescence 635/667 (AID 1065). The conditions noted are these: higher = more signal, COS7 lysate expressing mutant human TOR1A.
A short description of experiment [3]: small molecules captured by biotinylated probe aFGF2 – biochemical, small-molecule microarray, fluorescence 635/667, stem cell growth factor project, primary screen (AID 1067).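 Also: measures binding of biotinylated aFGF2 protein to printed compounds on slides; z-score merges feature fluorescence and signal-to-noise across triplicate slides.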 The conditions noted are these: higher = more signal.
Experiment [4] in a line: small molecules captured by biotinylated probe aFGF10 – biochemical, small-molecule microarray, fluorescence 635/667, stem cell growth factor project, primary screen (AID 1071).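 Also: score merges 667 nm spot intensity and signal to noise from triplicate slides.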 The conditions noted are these: higher = more signal.
For experiment [5], the target named is Neurogenic locus notch homolog protein 2 (Homo sapiens) (UniProt Q04721). As to the kind of experiment: small molecules binding Notch2 protein – biochemical, small-molecule microarray, 635 nm fluorescence, stem cell growth factors, primary screen (AID 1073). To be noted: higher = more signal.
The target in experiment [6] is Pro-neuregulin-1, membrane-bound isoform (Homo sapiens) (UniProt Q02297). Put plainly: small molecules binding neuregulin-1 protein – biochemical, small-molecule microarray, fluorescence 635/667, psychiatric disease protein project, primary screen (AID 1075).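 Also: score combines 667 nm spot fluorescence with signal to noise.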 To be noted: NRG1 binding, 635 nm fluorescence, higher = more signal.
Experiment [7] relates to Neuregulin-1 EGF-like domain. As to the kind of experiment: small molecules binding NRG1 EGF domain – biochemical, small-molecule microarray, 635 nm fluorescence, primary screen (AID 1081).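 Also: binding of the protein to compounds printed on small-molecule microarray slides.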 The conditions noted are these: higher = more signal.
Experiment [8] is described as follows: FRG1 expression reporter modulators in myotubes – cell-based, C2C12 myotubes, firefly/Renilla luciferase, luminescence, FRG1 inhibition for FSHD, primary screen (AID 1084). The conditions noted are these: FRG1 promoter luciferase, higher = more signal, called active from +8 up or from −8 down.
The nature of experiment [9]: small molecules captured by biotinylated probe aFST – biochemical, small-molecule microarray, fluorescence 635/667, stem cell growth factor project, primary screen (AID 1086).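 Also: score merges 667 nm fluorescence with signal-to-noise of each printed compound spot.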 To be noted: higher = more signal.
The nature of experiment [10]: binders of probe aHhip on microarray, primary screen, stem cell growth factor project, biochemical, small-molecule microarray, fluorescence 635/667 (AID 1087).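 Also: score merges spot fluorescence at 667nm with spot signal to noise ratio.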 To be noted: higher = more signal.
Experiment [11] relates to PRMT1 (protein arginine N-methyltransferase 1). Put plainly: small molecules binding arginine methyltransferase PRMT1 – biochemical, small-molecule microarray, 635 nm fluorescence, primary screen (AID 1088).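 Also: binding of Prmt1 protein to compounds spotted on small-molecule microarray slides.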 To be noted: higher = more signal.
The nature of experiment [12]: growth effects on S. cerevisiae YJM789 – YJM789 clinical isolate, OD600, 24 h, basal, primary screen (AID 1089).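 Also: growth of clinical yeast isolate S. cerevisiae YJM 789 seeded 1000 cells per well; test concentration not given here.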 The conditions noted are these: higher = more signal, called active from +8 up or from −8 down.
Experiment [13] in a line: S. pombe growth modifiers, basal conditions – strain 972, OD600, 24 h, no modulator, primary screen (AID 1090).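 Also: basal condition with compound alone and no growth modifier present; test concentration not given here.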 The conditions noted are these: S. pombe 972 growth, higher = more signal, called active from +8 up or from −8 down.
A short description of experiment [14]: budding yeast growth modifiers under rapamycin – strain BY4716, OD600, 96 h, primary screen (AID 1091). Also: test concentration not given here. To be noted: S. cerevisiae BY4716 + rapamycin, higher = more signal, called active from +8 up or from −8 down.
For experiment [15], the target named is Torsin-1A-interacting protein 2 (Homo sapiens) (UniProt Q8NFQ8). Put plainly: small molecules binding lysate-expressed LULL1 – cell lysate, human LULL1 lysate, 635/667 nm fluorescence, primary screen (AID 1092).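 Also: probe is lysate of COS7 cells overexpressing human LULL1; score merges per-feature 667 nm fluorescence with signal-to-noise.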 To be noted: small-molecule microarray, hLULL1 lysate binding, 635 nm fluorescence; higher = more signal.
A short description of experiment [16]: optical density change of DRC41 E. coli – strain DRC41, OD650, 24 h, E. coli filamentation project, primary screen (AID 1093).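 Also: MC1000 strain lacking acrAB efflux and sulA so SOS filamentation is blocked; test concentration not given here.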 To be noted: E. coli DRC41 growth, higher = more signal, called active from +8 up or from −8 down.
The nature of experiment [17]: probe aLefty2 binding to arrayed compounds – biochemical, biotinylated probe, 635/667 nm fluorescence, primary screen (AID 1094).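 Also: score merges spot fluorescence near 667 nm with spot signal-to-noise ratio.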 To be noted: small-molecule microarray, higher = more signal.
The test system of experiment [18] is Noggin (protein binding on small-molecule microarray). As to the kind of experiment: small molecules binding Noggin protein – biochemical, 635/667 nm fluorescence, primary screen (AID 1095).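 Also: score merges 667 nm feature fluorescence with signal to noise over triplicate slides.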 The conditions noted are these: 635 nm fluorescence, higher = more signal.
Experiment [19] addresses Neurogenic locus notch homolog protein 3 (Homo sapiens) (UniProt Q9UM47). As to the kind of experiment: small molecules binding NOTCH3 protein – biochemical, 635/667 nm fluorescence, primary screen (AID 1096). To be noted: small-molecule microarray, 635 nm fluorescence, higher = more signal.
Experiment [20] is described as follows: probe aEGFR binding to arrayed compounds – biochemical, biotinylated probe, 635/667 nm fluorescence, primary screen (AID 1097).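 Also: probe is a biotinylated anti-EGFR antibody binding compounds printed on slides; score combines fluorescence near 667 nm and signal to noise of each spot.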 The conditions noted are these: small-molecule microarray, higher = more signal.

Active and inactive are the calls of the source.

Torsin-1A-interacting protein 2 (Homo sapiens), sequence (Q8NFQ8 whole entry, looked up): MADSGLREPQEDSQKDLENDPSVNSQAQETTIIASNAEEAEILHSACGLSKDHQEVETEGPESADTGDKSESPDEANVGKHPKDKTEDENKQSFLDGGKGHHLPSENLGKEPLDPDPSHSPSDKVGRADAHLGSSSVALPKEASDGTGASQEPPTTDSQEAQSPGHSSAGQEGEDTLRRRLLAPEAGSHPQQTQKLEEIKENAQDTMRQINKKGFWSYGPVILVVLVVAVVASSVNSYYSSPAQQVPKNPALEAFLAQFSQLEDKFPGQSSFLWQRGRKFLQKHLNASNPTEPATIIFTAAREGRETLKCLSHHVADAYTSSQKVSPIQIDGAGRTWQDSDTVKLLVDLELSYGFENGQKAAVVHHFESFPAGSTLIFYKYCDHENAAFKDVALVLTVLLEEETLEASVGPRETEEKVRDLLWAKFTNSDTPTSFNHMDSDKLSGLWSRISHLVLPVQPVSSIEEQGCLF
Neurogenic locus notch homolog protein 2 (Homo sapiens), sequence (Q04721 whole entry, looked up, canonical isoform): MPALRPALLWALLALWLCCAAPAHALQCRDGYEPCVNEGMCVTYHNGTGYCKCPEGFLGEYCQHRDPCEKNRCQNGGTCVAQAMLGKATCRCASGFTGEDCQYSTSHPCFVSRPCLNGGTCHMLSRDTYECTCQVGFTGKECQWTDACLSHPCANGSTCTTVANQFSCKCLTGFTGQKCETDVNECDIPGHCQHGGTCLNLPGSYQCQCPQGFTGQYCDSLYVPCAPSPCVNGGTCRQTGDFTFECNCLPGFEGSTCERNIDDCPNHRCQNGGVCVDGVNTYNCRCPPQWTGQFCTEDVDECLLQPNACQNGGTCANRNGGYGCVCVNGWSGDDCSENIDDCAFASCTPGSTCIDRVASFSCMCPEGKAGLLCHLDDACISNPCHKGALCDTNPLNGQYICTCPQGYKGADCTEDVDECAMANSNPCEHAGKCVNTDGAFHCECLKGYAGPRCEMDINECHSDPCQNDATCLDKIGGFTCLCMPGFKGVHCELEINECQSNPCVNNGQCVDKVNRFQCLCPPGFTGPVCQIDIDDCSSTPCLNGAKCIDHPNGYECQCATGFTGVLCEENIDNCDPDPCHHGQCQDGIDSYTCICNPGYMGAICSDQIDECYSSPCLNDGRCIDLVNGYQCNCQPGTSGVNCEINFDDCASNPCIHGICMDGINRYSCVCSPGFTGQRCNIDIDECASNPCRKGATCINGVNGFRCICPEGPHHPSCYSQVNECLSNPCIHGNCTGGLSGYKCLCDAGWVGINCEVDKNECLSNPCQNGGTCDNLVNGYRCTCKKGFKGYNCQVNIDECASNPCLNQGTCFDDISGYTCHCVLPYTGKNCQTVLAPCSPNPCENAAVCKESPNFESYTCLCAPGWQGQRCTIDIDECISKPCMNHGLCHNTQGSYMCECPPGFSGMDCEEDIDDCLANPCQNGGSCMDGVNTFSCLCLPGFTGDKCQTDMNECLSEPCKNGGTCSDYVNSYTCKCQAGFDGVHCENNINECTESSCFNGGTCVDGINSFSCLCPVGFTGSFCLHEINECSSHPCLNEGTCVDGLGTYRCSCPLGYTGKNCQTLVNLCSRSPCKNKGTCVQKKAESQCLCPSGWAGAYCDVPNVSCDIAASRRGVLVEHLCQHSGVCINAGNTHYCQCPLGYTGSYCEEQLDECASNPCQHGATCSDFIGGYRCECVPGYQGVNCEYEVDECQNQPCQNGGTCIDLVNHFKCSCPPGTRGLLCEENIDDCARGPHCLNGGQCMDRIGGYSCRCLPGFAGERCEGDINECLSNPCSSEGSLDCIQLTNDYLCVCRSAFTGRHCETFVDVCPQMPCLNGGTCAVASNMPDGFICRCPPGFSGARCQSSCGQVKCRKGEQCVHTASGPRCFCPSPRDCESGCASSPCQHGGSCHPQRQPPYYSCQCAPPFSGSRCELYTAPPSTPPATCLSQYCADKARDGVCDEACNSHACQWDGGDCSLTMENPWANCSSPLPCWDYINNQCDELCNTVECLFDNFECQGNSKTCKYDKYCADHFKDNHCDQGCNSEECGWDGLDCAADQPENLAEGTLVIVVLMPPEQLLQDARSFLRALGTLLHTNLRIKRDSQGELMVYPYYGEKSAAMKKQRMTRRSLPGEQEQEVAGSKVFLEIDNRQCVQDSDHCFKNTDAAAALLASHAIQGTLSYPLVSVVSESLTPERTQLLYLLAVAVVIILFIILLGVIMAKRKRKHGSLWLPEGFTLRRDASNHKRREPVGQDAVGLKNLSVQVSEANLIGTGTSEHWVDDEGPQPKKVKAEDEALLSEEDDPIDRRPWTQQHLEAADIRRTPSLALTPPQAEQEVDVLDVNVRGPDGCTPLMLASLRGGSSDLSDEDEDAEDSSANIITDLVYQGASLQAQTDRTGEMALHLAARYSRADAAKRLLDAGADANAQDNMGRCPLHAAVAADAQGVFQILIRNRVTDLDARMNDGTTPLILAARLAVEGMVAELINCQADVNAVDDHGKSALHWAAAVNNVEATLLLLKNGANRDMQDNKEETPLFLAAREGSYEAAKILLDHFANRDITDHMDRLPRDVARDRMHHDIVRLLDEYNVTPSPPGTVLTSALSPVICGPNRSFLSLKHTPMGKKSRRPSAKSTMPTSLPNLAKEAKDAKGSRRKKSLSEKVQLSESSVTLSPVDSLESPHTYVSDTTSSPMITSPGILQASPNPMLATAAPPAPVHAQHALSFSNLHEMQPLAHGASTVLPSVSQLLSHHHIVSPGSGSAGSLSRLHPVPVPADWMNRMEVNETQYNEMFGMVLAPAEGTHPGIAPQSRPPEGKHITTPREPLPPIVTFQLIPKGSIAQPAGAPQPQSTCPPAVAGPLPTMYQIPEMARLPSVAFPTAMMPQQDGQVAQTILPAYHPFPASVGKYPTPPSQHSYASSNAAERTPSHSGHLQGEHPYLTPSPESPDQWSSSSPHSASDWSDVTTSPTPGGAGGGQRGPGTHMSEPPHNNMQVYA
Pro-neuregulin-1, membrane-bound isoform (Homo sapiens), sequence (Q02297 whole entry, looked up, the tested form may be a part, canonical isoform): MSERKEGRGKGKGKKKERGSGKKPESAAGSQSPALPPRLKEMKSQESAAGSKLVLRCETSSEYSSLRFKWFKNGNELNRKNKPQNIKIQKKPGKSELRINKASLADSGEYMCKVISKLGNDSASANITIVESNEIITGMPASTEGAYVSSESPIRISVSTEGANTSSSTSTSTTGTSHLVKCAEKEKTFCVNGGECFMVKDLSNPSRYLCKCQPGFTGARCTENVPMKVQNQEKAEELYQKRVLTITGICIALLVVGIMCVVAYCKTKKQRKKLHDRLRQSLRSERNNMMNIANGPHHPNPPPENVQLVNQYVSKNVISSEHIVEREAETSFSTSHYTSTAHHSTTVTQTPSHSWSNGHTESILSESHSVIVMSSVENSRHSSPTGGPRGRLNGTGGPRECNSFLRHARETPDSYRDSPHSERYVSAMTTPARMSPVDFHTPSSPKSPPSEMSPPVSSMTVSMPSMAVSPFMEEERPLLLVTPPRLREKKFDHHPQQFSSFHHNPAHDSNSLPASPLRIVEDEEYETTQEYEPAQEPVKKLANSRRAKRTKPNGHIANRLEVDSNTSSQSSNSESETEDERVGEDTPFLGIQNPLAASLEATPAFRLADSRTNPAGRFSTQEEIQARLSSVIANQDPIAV

On to `O=C1N(Cc2ccccc2)c2ccccc2[C@@H]2OC(c3ccc(OCCCO)cc3)=N[C@]12CCS(=O)(=O)c1ccccc1`, for which the composite z-score in experiment [1] is 0.625; in [2], 0.206; in experiment [3] it was 0.0111; in experiment [4], -0.23; in [5], 0.888; in [6] it was 1.03. The composite z-score is 1.28 in experiment [7]; 1.15 in experiment [9]; -0.253 in [10]; 1.5 in experiment [11]; 2.98 in [15]; 0.169 in [17]. Further, the composite z-score in experiment [18] was 1.11; in experiment [19], 0.783; in experiment [20], 0.0248. Moreover, the z-score in experiment [8] is -2.27 (inactive); in [12] it was 0.805 (inactive); in experiment [13] it was 1.11 (inactive); in experiment [14] it was 7.05 (inactive); in experiment [16], 0.0515 (inactive).

Take `NC(=O)NCC#Cc1ccc2c(c1)[C@]1(C(=O)N2)[C@H](C(N)=O)[C@H]2C(=O)O[C@H](c3ccccc3)[C@H](c3ccccc3)N2[C@@H]1c1ccc(O)cc1`: the composite z-score in experiment [1] was 1.41; in experiment [2], -0.0275; in experiment [3], -0.0413; in experiment [4] it was -0.166; in experiment [5], -0.723; in [6], 1.14. Moreover, the composite z-score was -0.22 in [7]; 0.752 in experiment [9]; 1.15 in experiment [10]; 0.317 in experiment [11]; 3.6 in experiment [15]; 0.411 in experiment [17]. Also, the values for the composite z-score in [18], in [19] and in experiment [20] were 0.544, -0.382 and -0.413, respectively. Also, the z-score in experiment [8] was -0.0861 (inactive); in experiment [12], -0.989 (inactive); in experiment [13], -0.434 (inactive); in experiment [14], -0.07 (inactive); in [16], 0.792 (inactive).

Take `Cc1ccccc1C(O)C1C=CC2C(=O)N(c3ccccc3)C(=O)C2N1Nc1ccc(C(C)C)cc1` (stereo not given): the composite z-score was -0.0476 in experiment [1]; -0.0455 in experiment [2]; 0.0536 in [3]; 0.82 in [4]; 1.5 in experiment [5]; 1.27 in [6]. For the same compound, the composite z-score was 0.592 in experiment [7]; 1.41 in experiment [9]; 0.142 in experiment [10]; 1.13 in experiment [11]; 2.3 in [15]; -0.0675 in [17]. Further, the composite z-score in experiment [18] is -0.0693; in [19], 1.07; in experiment [20], 0.0461. In addition, the z-score in experiment [8] is -0.729 (inactive); in experiment [12] it was 1.38 (inactive); in experiment [13] it was 0.0135 (inactive); in experiment [14], 0.798 (inactive); in experiment [16], -1.89 (inactive).

Regarding `O=C(c1ccccc1)N1Cc2ccccc2C[C@@]2(COC(c3ccc(OCCCO)cc3)=N2)C1=O`, the composite z-score in experiment [1] is -0.0932; in experiment [2], 0.711; in [3] it was 0.0292; in [4], 0.591; in experiment [5], 1.03; in experiment [6] it was 0.0612. Also, the composite z-score in [7] was 1.25; in experiment [9] it was 0.146; in [10] it was -0.0296; in experiment [11] it was 1.55; in experiment [15] it was 3.39; in experiment [17] it was 0.0478. The values for the composite z-score in [18], in [19] and in experiment [20] were 0.779, 1.04 and -0.0439, respectively. Besides, the z-score is -0.187 (inactive) in experiment [8]; -1.1 (inactive) in experiment [12]; -11.1 (active) in experiment [13]; 3.57 (inactive) in experiment [14]; 0.0571 (inactive) in experiment [16].

`NC(=O)NCC#Cc1ccc2c(c1)[C@]1(C(=O)N2)[C@H](c2ccccc2OCCO)N2[C@H](c3ccccc3)[C@H](c3ccccc3)OC(=O)[C@H]2[C@@H]1C(=O)Nc1nc2ccccc2s1`: the composite z-score was -0.108 in experiment [1]; -0.354 in experiment [2]; -0.016 in experiment [3]; 0.268 in experiment [4]; 0.295 in [5]; 0.756 in [6]. Moreover, the composite z-score in experiment [7] was 0.176; in [9] it was 0.617; in experiment [10], -0.0296; in [11], 1.24; in experiment [15], 2.49; in [17] it was -0.0416. The composite z-score in [18] was 0.288; in [19], 0.773; in experiment [20] it was -0.178. For the same compound, the z-score was 0.169 (inactive) in experiment [8]; 1.99 (inactive) in experiment [12]; 1.61 (inactive) in experiment [13]; 3.78 (inactive) in experiment [14]; 1.15 (inactive) in [16].
